Source: PubChem BioAssay (Tox21)
Results filed as inconclusive are left out. Entries that show only a call come without a potency. Active and inactive are the calls of the source. Calls come from the whole dose curve.

Target: Acetylcholinesterase (Homo sapiens) (UniProt P22303)
Assay: Acetylcholinesterase (AChE) small molecule antagonists: enzyme-based qHTS assay (AID 1347397); note: nearly all actives have a fitted effect of over 55% in size
Conditions: Potency: AChE enzyme activity inhibition; outcome: AChE enzyme activity inhibition; series mostly up to 115 µM
Outline: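 Human recombinant acetylcholinesterase; substrate acetylthiocholine; thiocholine quantified with DTNB (colorimetric). Compound preincubation 30 min RT; reaction 10 min RT.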

Sequence of Acetylcholinesterase (Homo sapiens) (P22303 whole entry, looked up): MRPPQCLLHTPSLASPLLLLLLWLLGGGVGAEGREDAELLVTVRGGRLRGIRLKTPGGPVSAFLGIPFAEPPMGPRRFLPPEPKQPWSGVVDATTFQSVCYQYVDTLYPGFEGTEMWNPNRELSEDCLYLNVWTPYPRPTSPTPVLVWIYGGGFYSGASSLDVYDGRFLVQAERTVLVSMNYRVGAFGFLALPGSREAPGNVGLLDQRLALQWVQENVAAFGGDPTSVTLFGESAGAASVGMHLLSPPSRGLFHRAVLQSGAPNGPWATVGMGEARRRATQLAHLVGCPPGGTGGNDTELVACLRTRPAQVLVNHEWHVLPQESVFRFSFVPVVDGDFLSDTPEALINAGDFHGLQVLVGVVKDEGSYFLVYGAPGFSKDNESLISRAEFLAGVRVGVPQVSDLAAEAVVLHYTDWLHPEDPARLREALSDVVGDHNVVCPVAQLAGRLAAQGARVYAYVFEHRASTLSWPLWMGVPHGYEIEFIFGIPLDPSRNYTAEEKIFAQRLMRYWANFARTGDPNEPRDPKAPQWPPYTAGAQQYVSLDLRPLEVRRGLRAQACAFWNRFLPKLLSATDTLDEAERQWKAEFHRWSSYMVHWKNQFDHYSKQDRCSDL

Structure (SMILES)	Potency	activity change, negative = inhibition
Nc1cc([N+](=O)[O-])ccc1O	inactive	
OC[C@H]1O[C@@H](O[C@H]2[C@H](O)[C@@H](O)[C@H](O)O[C@@H]2CO)[C@H](O)[C@@H](O)[C@H]1O	inactive	
CC(O)(c1ccc(Cl)cc1)c1ccc(Cl)cc1	inactive	
COCCOC(=O)CC#N	inactive	
C#CC(C)(O)CC(C)C (stereo not given)	inactive	
CCCCN(CCO)CCO	inactive	
CCCCCCCCCCC(=O)O	inactive	
CC(=O)Nc1ccc(C(=O)O)cc1	inactive	
CCCCC(CC)COC(=O)c1ccccc1 (stereo not given)	inactive	
CN(C)c1ccc(/C=C/c2ccc([N+](=O)[O-])cc2)cc1		1.35% [at 10.5 µM] (inactive)
O=C(O)c1cc(C(=O)O)cc(C(=O)O)c1	inactive	
O=C(OCc1ccccc1)c1ccccc1O	inactive	
COc1ccc(Nc2ccccc2)c(C)c1	inactive	
CN=C(NC#N)Nc1ccc(C2=NNC(=O)CC2C)cc1 (stereo not given)	inactive	
CCCCCCCC(OC)OC	inactive	

Target: Acetylcholinesterase (Homo sapiens) (UniProt P22303)
Assay: Acetylcholinesterase (AChE) small molecule antagonists: fluorescence cell-based qHTS assay (AID 1347398); note: nearly all actives have a fitted effect of over 50% in size
Conditions: SH-SY5Y cells; Potency: AChE activity; outcome: AChE activity; series mostly up to 115 µM
Outline: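 Thiocholine generated from acetylthiocholine by SH-SY5Y cell AChE is detected with Thiolite Green (Ex/Em 490/520 nm) after 40 min at room temperature, following 30 min compound pretreatment at 37 C.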

Structure (SMILES)	Potency	activity change, negative = inhibition
COc1ccccc1N1CCN(CC(O)COc2cccc3ccccc23)CC1 (stereo not given)	inactive	
C1CCCNCCC1	inactive	
Cc1ccc(N=Nc2c(O)ccc3ccccc23)c(C)c1	inactive	
CCCCCC(=O)OCCc1ccccc1	inactive	
O=C(O)CCCl	inactive	
CO[C@H]1O[C@H](CO)[C@@H](O)[C@H](O)[C@H]1O	inactive	
CN=C(N)NC(=O)Nc1c(C)cccc1C	inactive	
COc1ccc(NC(C)=O)cc1N	inactive	
Cc1ccc(S(=O)(=O)NC(=O)NN2CCCCCC2)cc1	inactive	
COc1ccc(C(=O)CC(=O)c2ccc(C(C)(C)C)cc2)cc1	inactive	
COc1ccc(C(=O)c2ccccc2)c(O)c1	inactive	
O=C1CCCC(=O)O1	inactive	
Cc1ncc(CO)c(C=O)c1O	inactive	
CC(C)OCCO	inactive	
CC(COC(C)(C)C)OCCCO (stereo not given)	inactive	
Cc1ccc2cccnc2c1	inactive	
CC1(C)O[C@@H]2C[C@H]3[C@@H]4C[C@H](F)C5=CC(=O)CC[C@]5(C)[C@H]4[C@@H](O)C[C@]3(C)[C@]2(C(=O)CO)O1	inactive	
O[C@@H]([C@H](O)[C@H](O)CBr)[C@H](O)CBr	inactive	
Cc1ccc(C(=O)Oc2ccc(C(O)CNC(C)(C)C)cc2OC(=O)c2ccc(C)cc2)cc1 (stereo not given)	inactive	
CC(=O)CC(=O)Nc1ccccc1	inactive	

Structure (SMILES)	Potency	activity change, negative = inhibition
CC(C)C(=O)OCc1ccccc1	inactive	
CCNc1ccccc1	inactive	
CCn1ccnc1CC1COc2ccccc2O1 (stereo not given)	inactive	
CCSC(=O)N(CC)CC	inactive	
COc1cc2c(c(OC)c1OC)-c1ccc(OC)c(=O)cc1[C@@H](NC(C)=O)CC2	inactive	
Nc1cc([N+](=O)[O-])ccc1O	inactive	
OC[C@H]1O[C@@H](O[C@H]2[C@H](O)[C@@H](O)[C@H](O)O[C@@H]2CO)[C@H](O)[C@@H](O)[C@H]1O	inactive	
CC(O)(c1ccc(Cl)cc1)c1ccc(Cl)cc1	inactive	
COCCOC(=O)CC#N	inactive	
C#CC(C)(O)CC(C)C (stereo not given)	inactive	
CCCCN(CCO)CCO	inactive	
CCCCCCCCCCC(=O)O	inactive	
CC(=O)Nc1ccc(C(=O)O)cc1	inactive	
CCCCC(CC)COC(=O)c1ccccc1 (stereo not given)	inactive	
CN(C)c1ccc(/C=C/c2ccc([N+](=O)[O-])cc2)cc1		4.62% [at 10.5 µM] (inactive)
O=C(O)c1cc(C(=O)O)cc(C(=O)O)c1	inactive	
O=C(OCc1ccccc1)c1ccccc1O	inactive	
COc1ccc(Nc2ccccc2)c(C)c1	inactive	
CN=C(NC#N)Nc1ccc(C2=NNC(=O)CC2C)cc1 (stereo not given)	inactive	
CCCCCCCC(OC)OC	inactive	

Target: Acetylcholinesterase (Homo sapiens) (UniProt P22303)
Assay: Acetylcholinesterase (AChE) small molecule antagonists: enzyme-based qHTS assay with human liver microsomes (AID 1347399); note: nearly all actives have a fitted effect of over 60% in size
Conditions: Potency: qHTS inhibition; outcome: qHTS inhibition; series mostly up to 115 µM
Outline: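 Recombinant human AChE (50 mU/mL in the enzyme mix) and human liver microsomes (0.25 mg/mL final) were preincubated with compound and NADPH (0.25 mg/mL final) for 30 min at 37 C. Acetylthiocholine/DTNB was then added; thiocholine was read colorimetrically after 10 min at room temperature.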

Structure (SMILES)	Potency	activity change, negative = inhibition
COc1ccccc1N1CCN(CC(O)COc2cccc3ccccc23)CC1 (stereo not given)	inactive	
C1CCCNCCC1	inactive	
Cc1ccc(N=Nc2c(O)ccc3ccccc23)c(C)c1	inactive	
CCCCCC(=O)OCCc1ccccc1	inactive	
O=C(O)CCCl	inactive	
CO[C@H]1O[C@H](CO)[C@@H](O)[C@H](O)[C@H]1O	inactive	
CN=C(N)NC(=O)Nc1c(C)cccc1C	inactive	
COc1ccc(NC(C)=O)cc1N	inactive	
Cc1ccc(S(=O)(=O)NC(=O)NN2CCCCCC2)cc1	inactive	
COc1ccc(C(=O)CC(=O)c2ccc(C(C)(C)C)cc2)cc1	inactive	
COc1ccc(C(=O)c2ccccc2)c(O)c1	inactive	
O=C1CCCC(=O)O1	inactive	
Cc1ncc(CO)c(C=O)c1O	inactive	
CC(C)OCCO	inactive	
CC(COC(C)(C)C)OCCCO (stereo not given)	inactive	
Cc1ccc2cccnc2c1	inactive	
CC1(C)O[C@@H]2C[C@H]3[C@@H]4C[C@H](F)C5=CC(=O)CC[C@]5(C)[C@H]4[C@@H](O)C[C@]3(C)[C@]2(C(=O)CO)O1	inactive	
O[C@@H]([C@H](O)[C@H](O)CBr)[C@H](O)CBr	inactive	
Cc1ccc(C(=O)Oc2ccc(C(O)CNC(C)(C)C)cc2OC(=O)c2ccc(C)cc2)cc1 (stereo not given)	inactive	
CC(=O)CC(=O)Nc1ccccc1	inactive	

Structure (SMILES)	Potency	activity change, negative = inhibition
CC(C)C(=O)OCc1ccccc1	inactive	
CCNc1ccccc1	inactive	
CCn1ccnc1CC1COc2ccccc2O1 (stereo not given)	inactive	
CCSC(=O)N(CC)CC	inactive	
COc1cc2c(c(OC)c1OC)-c1ccc(OC)c(=O)cc1[C@@H](NC(C)=O)CC2	inactive	
Nc1cc([N+](=O)[O-])ccc1O	inactive	
OC[C@H]1O[C@@H](O[C@H]2[C@H](O)[C@@H](O)[C@H](O)O[C@@H]2CO)[C@H](O)[C@@H](O)[C@H]1O	inactive	
CC(O)(c1ccc(Cl)cc1)c1ccc(Cl)cc1	inactive	
COCCOC(=O)CC#N	inactive	
C#CC(C)(O)CC(C)C (stereo not given)	inactive	
CCCCN(CCO)CCO	inactive	
CCCCCCCCCCC(=O)O	inactive	
CC(=O)Nc1ccc(C(=O)O)cc1	inactive	
CCCCC(CC)COC(=O)c1ccccc1 (stereo not given)	inactive	
CN(C)c1ccc(/C=C/c2ccc([N+](=O)[O-])cc2)cc1		1.54% [at 10.5 µM] (inactive)
O=C(O)c1cc(C(=O)O)cc(C(=O)O)c1	inactive	
O=C(OCc1ccccc1)c1ccccc1O	inactive	
COc1ccc(Nc2ccccc2)c(C)c1	inactive	
CN=C(NC#N)Nc1ccc(C2=NNC(=O)CC2C)cc1 (stereo not given)	inactive	
CCCCCCCC(OC)OC	inactive	
